Results filed as inconclusive are left out. Some of the results follow. The source made the active and inactive calls. The call rests on the fitted dose curve; in most records, active means well fitted curve in the direction sought with a large enough effect; inconclusive means small, poorly fitted or top-dose-only effect, or another doubt; inactive means no such curve, though single readings can be large; an effect the other way counts as inactive or inconclusive.
Experiments:
[1] = target: Rap guanine nucleotide exchange factor 3 (Homo sapiens) (UniProt O95398); test: Confirmatory qHTS for agonist of cAMP-regulated guanine nucleotide exchange factor 3 (EPAC1) (AID 1645881); further: nearly all actives have a fitted effect of over 75% in size; further: potency means the concentration at half of the fitted maximal effect;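 on activation: EPAC1 catalysed release of BODIPY-GDP from Rap1B seen as fluorescence loss; 100% = effect of cAMP agonist control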
[2] = target: Rap guanine nucleotide exchange factor 4 (Homo sapiens) (UniProt Q8WZA2); test: Confirmatory qHTS for agonist of cAMP-regulated guanine nucleotide exchange factor 4 (EPAC2) (AID 1645884);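 further: nucleotide exchange releases bodipy-GDP from Rap1 and this lowers its fluorescence; nearly all actives have a fitted effect of over 65% in size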; further: potency means the concentration at half of the fitted maximal effect; on activation: on the % scale 0 is the no-effect control and ±100 the full control effect
[3] = target: Rap guanine nucleotide exchange factor 3 (Homo sapiens) (UniProt O95398); test: Counterscreen qHTS for antagonist of cAMP-regulated guanine nucleotide exchange factor 3 (EPAC1) (AID 1645888);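 further: fluorescence loss as bound BODIPY-GDP is released from Rap1B; % of control where 0% means no effect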
Summary of the method: (§1)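 Rap1B–BODIPY-GDP (250 nM) with 50 uM GDP; compounds pin-transferred to 9.74 nM–152 uM final (activator) or from 7.32 nM upwards (inhibitor). Fluorescence Ex/Em 480/540 nm read at 5 and 30 min, then after adding cAMP or buffer, at room temperature.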

[4] = target: Rap guanine nucleotide exchange factor 3 (Homo sapiens) (UniProt O95398); test: Counterscreen qHTS for agonist of cAMP-regulated guanine nucleotide exchange factor 3 (EPAC1) (AID 1645889); further: nearly all actives have a fitted effect of over 40% in size; further: potency means the concentration at half of the fitted maximal effect; on activation: % of control where 0% means no effect
Summary of the method: as §1

[5] = target: DNA polymerase iota (Homo sapiens) (UniProt Q9UNA4); test: qHTS for Inhibitors of Polymerase Iota: Confirmatory Assay for Cherry-picked Compounds (AID 720496); details: Pol iota primer extension, TAMRA/BHQ fluorescence; further: potency means the concentration at half of the fitted maximal effect
Summary of the method: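 Using TAMRA dequenching as read-out, activity of 10 nM human Pol iota on 50 nM (final) primer/reporter/template substrate was tracked from 0 to 10 min, following a 15 min room-temperature compound preincubation.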

[6] = target: Flap endonuclease 1 (Homo sapiens) (UniProt P39748); test: qHTS Assay for the Inhibitors of FEN1: Confirmatory Assay for Cherry-picked Compounds (AID 720498); details: FEN1 flap cleavage, TAMRA/BHQ2 fluorogenic DNA substrate; further: potency means the concentration at half of the fitted maximal effect; nearly all actives have a fitted effect of over 60% in size
Summary of the method: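 Human FEN1 (10 nM reagent) was preincubated with compounds for 15 min at room temperature, then 50 nM final double-flap DNA substrate (5'-TAMRA flap, BHQ-2 quencher strand) was added. Fluorescence (ex 525/em 598 nm) was read at 0 and 15 min.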

Rap guanine nucleotide exchange factor 3 (Homo sapiens), sequence (O95398 whole entry, looked up): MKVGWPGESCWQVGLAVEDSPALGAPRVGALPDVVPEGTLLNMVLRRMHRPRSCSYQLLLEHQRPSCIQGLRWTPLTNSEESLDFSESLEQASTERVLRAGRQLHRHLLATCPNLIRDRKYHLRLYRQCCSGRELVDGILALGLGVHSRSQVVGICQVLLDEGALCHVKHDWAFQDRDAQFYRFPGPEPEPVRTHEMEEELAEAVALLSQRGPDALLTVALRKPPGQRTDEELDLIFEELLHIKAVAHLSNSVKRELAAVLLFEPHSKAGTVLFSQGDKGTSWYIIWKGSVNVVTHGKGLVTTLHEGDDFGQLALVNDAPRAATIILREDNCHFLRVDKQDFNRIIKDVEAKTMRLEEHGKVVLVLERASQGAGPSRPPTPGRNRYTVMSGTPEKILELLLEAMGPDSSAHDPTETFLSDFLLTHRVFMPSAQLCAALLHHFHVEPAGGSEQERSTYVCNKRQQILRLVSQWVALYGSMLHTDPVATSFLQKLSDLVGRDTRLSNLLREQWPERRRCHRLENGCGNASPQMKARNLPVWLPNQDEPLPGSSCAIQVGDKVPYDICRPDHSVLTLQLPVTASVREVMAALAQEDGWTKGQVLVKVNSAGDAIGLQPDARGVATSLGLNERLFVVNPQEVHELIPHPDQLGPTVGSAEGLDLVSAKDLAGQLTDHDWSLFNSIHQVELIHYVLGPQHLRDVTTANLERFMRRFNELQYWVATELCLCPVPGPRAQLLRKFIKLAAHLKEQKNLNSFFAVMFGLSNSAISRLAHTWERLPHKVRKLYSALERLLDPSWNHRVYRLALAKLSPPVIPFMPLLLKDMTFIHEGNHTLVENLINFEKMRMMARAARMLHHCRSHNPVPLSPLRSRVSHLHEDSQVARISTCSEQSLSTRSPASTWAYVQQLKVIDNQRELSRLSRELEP
Rap guanine nucleotide exchange factor 4 (Homo sapiens), sequence (Q8WZA2 whole entry, looked up): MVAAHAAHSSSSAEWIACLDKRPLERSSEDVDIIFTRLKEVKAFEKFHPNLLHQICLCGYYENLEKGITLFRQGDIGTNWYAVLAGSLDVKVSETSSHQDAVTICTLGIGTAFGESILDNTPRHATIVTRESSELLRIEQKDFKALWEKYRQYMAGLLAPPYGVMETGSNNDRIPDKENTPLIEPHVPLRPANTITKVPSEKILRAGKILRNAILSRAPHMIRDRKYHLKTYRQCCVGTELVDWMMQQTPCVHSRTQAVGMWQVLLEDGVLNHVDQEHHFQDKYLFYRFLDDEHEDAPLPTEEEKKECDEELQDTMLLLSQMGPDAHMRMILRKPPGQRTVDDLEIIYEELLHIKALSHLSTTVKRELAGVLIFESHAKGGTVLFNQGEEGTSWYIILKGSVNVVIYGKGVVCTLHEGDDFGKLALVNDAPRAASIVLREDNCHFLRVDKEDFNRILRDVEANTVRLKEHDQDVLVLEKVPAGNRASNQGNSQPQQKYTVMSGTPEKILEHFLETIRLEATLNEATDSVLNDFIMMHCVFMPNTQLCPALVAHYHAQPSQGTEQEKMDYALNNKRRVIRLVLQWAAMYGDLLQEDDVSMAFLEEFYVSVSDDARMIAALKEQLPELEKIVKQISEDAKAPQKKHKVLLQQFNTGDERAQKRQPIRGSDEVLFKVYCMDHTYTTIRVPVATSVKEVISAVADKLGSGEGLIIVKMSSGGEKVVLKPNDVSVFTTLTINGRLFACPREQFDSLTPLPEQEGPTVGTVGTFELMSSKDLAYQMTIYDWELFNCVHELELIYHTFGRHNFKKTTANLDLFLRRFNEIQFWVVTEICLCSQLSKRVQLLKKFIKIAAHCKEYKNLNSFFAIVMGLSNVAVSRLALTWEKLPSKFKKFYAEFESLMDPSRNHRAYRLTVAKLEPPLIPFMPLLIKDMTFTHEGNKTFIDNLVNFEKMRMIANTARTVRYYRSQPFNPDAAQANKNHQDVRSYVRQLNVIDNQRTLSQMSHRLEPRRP
DNA polymerase iota (Homo sapiens), sequence (Q9UNA4 whole entry, looked up): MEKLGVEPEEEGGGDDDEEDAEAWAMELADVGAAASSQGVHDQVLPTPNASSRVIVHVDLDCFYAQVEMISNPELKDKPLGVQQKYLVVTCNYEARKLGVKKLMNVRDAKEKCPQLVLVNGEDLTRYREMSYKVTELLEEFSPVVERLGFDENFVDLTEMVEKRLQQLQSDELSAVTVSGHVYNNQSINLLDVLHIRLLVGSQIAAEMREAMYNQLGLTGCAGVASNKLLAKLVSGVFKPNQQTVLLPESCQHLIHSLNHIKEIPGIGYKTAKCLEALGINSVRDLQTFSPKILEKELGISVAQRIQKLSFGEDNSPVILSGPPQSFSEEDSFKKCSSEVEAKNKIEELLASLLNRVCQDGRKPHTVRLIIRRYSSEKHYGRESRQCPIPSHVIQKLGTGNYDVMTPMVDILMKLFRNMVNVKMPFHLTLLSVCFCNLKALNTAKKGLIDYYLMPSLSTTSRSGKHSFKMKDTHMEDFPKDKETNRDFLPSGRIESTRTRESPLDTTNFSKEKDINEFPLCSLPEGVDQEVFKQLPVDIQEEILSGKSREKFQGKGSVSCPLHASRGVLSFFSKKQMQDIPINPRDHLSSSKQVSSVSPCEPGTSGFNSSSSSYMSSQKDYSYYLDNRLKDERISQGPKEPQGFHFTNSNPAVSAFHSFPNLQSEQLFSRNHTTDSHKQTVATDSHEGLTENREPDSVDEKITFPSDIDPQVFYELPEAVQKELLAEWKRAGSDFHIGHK
Flap endonuclease 1 (Homo sapiens), sequence (P39748 whole entry, looked up): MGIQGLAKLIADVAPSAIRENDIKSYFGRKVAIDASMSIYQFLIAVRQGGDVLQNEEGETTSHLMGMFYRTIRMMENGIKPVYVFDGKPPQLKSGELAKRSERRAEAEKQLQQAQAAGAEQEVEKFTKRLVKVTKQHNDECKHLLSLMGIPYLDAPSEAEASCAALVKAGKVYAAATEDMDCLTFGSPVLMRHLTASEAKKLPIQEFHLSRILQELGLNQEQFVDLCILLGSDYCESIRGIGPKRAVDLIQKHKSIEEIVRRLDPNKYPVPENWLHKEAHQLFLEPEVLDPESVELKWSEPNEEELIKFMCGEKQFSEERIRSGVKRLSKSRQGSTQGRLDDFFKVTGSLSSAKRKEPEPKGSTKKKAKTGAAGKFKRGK

Cc1ccc2nc(-c3cccc(Br)c3)c(Cc3ccccn3)n2c1
inactive: Potency [1] | Potency [2] | Potency [3] | Potency [4]

CCCCn1c(=O)[nH]c(=O)c2c1nc(-c1ccccc1F)n2Cc1ccccc1OC
inactive: Potency [1] | Potency [2] | Potency [3] | Potency [4]

COc1ccccc1N1C(=O)C2C(C(=O)c3ccccc3)=NN(c3ccc(Br)cc3)C2C1=O (stereo not given)
inactive: Potency [1] | Potency [2] | Potency [3] | Potency [4]

CC(c1ccon1)N(C)Cc1cn(C)nc1-c1cccc(Cl)c1 (stereo not given)
inactive: Potency [1] | Potency [2] | Potency [3] | Potency [4]

Cc1cc(C)c2c(CN3CCC(C)CC3)cc(=O)oc2c1
inactive: Potency [1] | activation [2] -1.95% [at 17.1 µM, percent relative to cAMP agonist control] | activity change, negative = inhibition [3] 10.9% [at 30.8 µM] | activation [4] 22% [at 30.8 µM]

CN(C)c1cc(Cl)c2nonc2c1N
inactive: Potency [1] | Potency [2] | Potency [3] | Potency [4]

COc1ccc(-c2ccc(C(=O)NCC3CC3)c3occc23)c(C)c1
inactive: Potency [1] | Potency [2] | Potency [3] | Potency [4]

Cn1c2ccccc2c2cc(/C=N/NC(=O)c3cc(O)cc(O)c3)ccc21
inactive: Potency [1] | Potency [2] | Potency [3] | Potency [4]

CCOC(=O)Cn1nc(C)c(NC(=O)COc2ccccc2[N+](=O)[O-])c1C
inactive: Potency [1] | activation [2] 1.83% [at 17.1 µM, percent relative to cAMP agonist control] | activity change, negative = inhibition [3] -12.5% [at 30.8 µM] | activation [4] 2.17% [at 30.8 µM]

O=c1oc2ccccc2n1Cc1ccccc1Cl
inactive: Potency [1] | Potency [2] | Potency [3] | Potency [4]

Fc1ccc2cnc(-c3ccccc3)c(-c3ccc(C(F)(F)F)cc3)c2c1
inactive: Potency [1] | Potency [2] | Potency [3] | Potency [4]

CCC(C)(C)c1ccc(Oc2ccc(N)cc2)cc1
inactive: Potency [1] | Potency [2] | Potency [3] | Potency [4]

Fc1ccc2c(-c3cccc(C(F)(F)F)c3)c(-c3ccccc3)ncc2c1
inactive: Potency [1] | Potency [2] | Potency [3] | Potency [4]

C=CC[C@@H](Cc1ccc(F)cc1)C(=O)OC[C@@H]1CCCN1C(=O)[C@@H](CC=C)CC(=O)N(CCO)Cc1ccccc1
inactive: Potency [1] | Potency [2] | Potency [3] | Potency [4]

C=C1SC(Nc2c(C)cccc2C)=NC12CCCCC2
inactive: Potency [1] | Potency [2] | Potency [3] | Potency [4]

CCOC(=O)C1C(=O)C=C(c2ccc(C)cc2)CC1c1ccccc1 (stereo not given)
inactive: Potency [1] | activation [2] 7.74% [at 17.1 µM, percent relative to cAMP agonist control] | activity change, negative = inhibition [3] -1.31% [at 30.8 µM] | activation [4] 8.22% [at 30.8 µM]

O=S(=O)(Nc1ccccc1N1CCCC1)c1ccccc1C(F)(F)F
inactive: Potency [1] | Potency [2] | Potency [3] | Potency [4]

COc1cnc(N(C)C)nc1Sc1cccc(Cl)c1
inactive: Potency [1] | activation [2] 2.02% [at 17.1 µM, percent relative to cAMP agonist control] | activity change, negative = inhibition [3] -24.7% [at 30.8 µM] | activation [4] -4.79% [at 30.8 µM]

CC(=O)NC(c1ccc(Cl)cc1Cl)c1ccc2cccnc2c1O (stereo not given)
inactive: Potency [1] | Potency [2] | Potency [3] | Potency [4]

COC(=O)c1sc(-c2ccc(C(C)(C)C)cc2)cc1NC(=O)CSCC(=O)O
inactive: Potency [1] | Potency [2] | Potency [3] | Potency [4]

Cc1ccc(C2CC(c3cccs3)=NN2C(=O)CSc2nc(=O)n3cc(C)ccc3n2)cc1 (stereo not given)
inactive: Potency [1] | Potency [2] | Potency [3] | Potency [4]

COc1cccc(N2CCN(CC(=O)NC(=O)NCc3ccco3)CC2)c1
inactive: Potency [1] | Potency [2] | Potency [3] | Potency [4]

CC(=O)C1=C(O)C2(C)c3c(O)c(C)c(O)c(C(C)=O)c3OC2CC1=O (stereo not given)
inactive: Potency [1] | activation [2] -4.59% [at 17.1 µM, percent relative to cAMP agonist control] | activity change, negative = inhibition [3] -6.21% [at 30.8 µM] | activation [4] -4.12% [at 30.8 µM]

CCC(=C(c1ccc(OC)cc1)c1ccc(OC)cc1)c1cn(CC(O)CN(CCO)CCO)c2ccccc12 (stereo not given)
inactive: Potency [1] | Potency [2] | Potency [3] | Potency [4]

COc1ccccc1N(C)S(=O)(=O)c1ccc(C(=O)NC2CCCCC2)cc1
inactive: Potency [1] | Potency [2] | Potency [3] | Potency [4]

Cc1ccc2oc(=O)c3cnn(CC(=O)NC4CCC(C)CC4)c3c2c1 (stereo not given)
inactive: Potency [1] | Potency [2] | Potency [3] | Potency [4]

O=C(O)c1ccc(COc2ccc3ccccc3c2/C=C2/NC(=O)N(Cc3ccc(F)cc3)C2=O)cc1
inactive: Potency [1] | Potency [2] | Potency [3] | Potency [4]

Cc1noc(C)c1COc1ccccc1C(=O)N(C)Cc1ccc(C(C)(C)C)cc1
inactive: Potency [1] | Potency [2] | Potency [3] | Potency [4]

O=S(=O)(Nc1nccs1)c1ccc(Nc2nnc(-c3ccccc3)c3ccccc23)cc1
inactive: Potency [1] | activation [2] 2.79% [at 17.1 µM, percent relative to cAMP agonist control] | activity change, negative = inhibition [3] 3.85% [at 30.8 µM] | activation [4] 17.5% [at 30.8 µM]

CCOc1ccc(NC(=NCc2ccc3c(c2)OCO3)SC2CC(=O)N(c3ccc(C(=O)O)cc3)C2=O)cc1 (stereo not given)
inactive: Potency [1] | Potency [2] | Potency [3] | Potency [4]

COc1cccc(C(=O)Oc2ccc(/C=N/Nc3ccc(C(=O)O)cc3)cc2OC)c1
inactive: Potency [1] | Potency [2] | Potency [3] | Potency [4]

COc1ccc(/C=N/NC(=O)c2ccccc2O)cc1Cn1nnc2ccccc21
inactive: Potency [1] | Potency [2] | Potency [3] | Potency [4]

O=C(O)c1[nH]c2ccccc2c1C(c1cccc(O)c1)c1c(C(=O)O)[nH]c2ccccc12
inactive: Potency [1] | Potency [2] | Potency [3] | Potency [4]

Cc1c(C(=O)N2CCCC2)oc2ccc(Br)cc12
inactive: Potency [1] | Potency [2] | Potency [3] | Potency [4]

CCc1c(C2(O)CCCCC2)[nH]c2c(C(=O)OC)cc(Cl)cc12
inactive: Potency [1] | Potency [2] | Potency [3] | Potency [4]

CCN(CC)S(=O)(=O)c1ccc2[nH]c(=O)cc(C(=O)Nc3ccc(C)c(S(=O)(=O)N(CC)CC)c3)c2c1
inactive: Potency [1] | Potency [2] | Potency [3] | Potency [4]

O=S(=O)(Nc1ccccc1-c1ccccc1)c1ccccc1
inactive: Potency [1] | Potency [2] | Potency [3] | Potency [4]

CCCCC[C@H](C)N1C[C@H](COCc2ccccc2)Oc2cc(N3CCC[C@H]3C(N)=O)ccc2S1(=O)=O
inactive: Potency [1] | Potency [2] | Potency [3] | Potency [4]

O=C1c2ccccc2C(c2nnnn2Cc2ccccc2)N1CCc1c[nH]c2ccccc12 (stereo not given)
inactive: Potency [1] | Potency [2] | Potency [3] | Potency [4]

O=C(NCCc1ccccc1)c1cccc(NC(=O)c2ccccc2)c1
inactive: Potency [1] | Potency [2] | Potency [3] | Potency [4]

O=C(O)c1ccc(COc2ccccc2/C=C2\NC(=O)N(Cc3ccc(F)cc3)C2=O)cc1
inactive: Potency [1] | Potency [2] | Potency [3] | Potency [4]

CCN1CC=C2C(C#N)=C(N)C(C#N)(C#N)C(CCc3ccccc3)C2C1 (stereo not given)
active: Potency [1] 50.1 µM | Potency [2] 50.1 µM | Potency [4] 5.62 µM
inactive: Potency [3]

CC1=NN(c2nc(-c3ccccc3)cs2)C(=O)C1
inactive: Potency [1] | Potency [2] | Potency [3] | Potency [4]

O=C(CSc1nnc(-c2ccco2)c(-c2ccco2)n1)c1ccccc1
inactive: Potency [1] | Potency [2] | Potency [3] | Potency [4]

CCCN(CCC)Cc1cc(=O)oc2cc(OC)ccc12
inactive: Potency [1] | Potency [2] | Potency [3] | Potency [4]

COC1OC(c2ccccc2)=C(c2cnc(N)nc2)c2ccc(F)cc21 (stereo not given)
inactive: Potency [1] | activation [2] 3.06% [at 17.1 µM, percent relative to cAMP agonist control] | activity change, negative = inhibition [3] -3.58% [at 30.8 µM] | activation [4] 11.3% [at 30.8 µM]

CCCCc1ccc(NC(=O)CN2C(=O)C3CCCCC3C2=O)cc1 (stereo not given)
inactive: Potency [1] | Potency [2] | Potency [3] | Potency [4]

COc1cccc(/C=C2/NC(=O)N(CC(=O)Nc3ccc(C)cc3)C2=O)c1OCc1cccc(C(=O)O)c1
inactive: Potency [1] | Potency [2] | Potency [3] | Potency [4]

O=C(O)c1cc(NN=C2c3ccccc3-c3ccccc32)ccc1Cl
inactive: Potency [1] | Potency [2] | Potency [3] | Potency [4]

N=C1S/C(=C\c2ccco2)C(=O)N1c1ccc2c(c1)OCO2
inactive: Potency [1] | Potency [2] | Potency [3] | Potency [4]

O=C(O)CSc1nnc(COc2cccc3ccccc23)n1Cc1ccccc1
inactive: Potency [1] | Potency [2] | Potency [3] | Potency [4]

O=C(CSc1n[nH]c(=O)[nH]c1=O)Nc1ccc2c(c1)C(=O)c1ccccc1C2=O
inactive: Potency [1] | Potency [2] | Potency [3] | Potency [4]

CCc1cc(=O)oc2cc(C)cc(OCC(=O)N[C@@H](CSCc3ccccc3)C(=O)O)c12
inactive: Potency [1] | Potency [2] | Potency [3] | Potency [4]

O=C1[C@H](Cc2ccccc2)NCC=CC[C@@H](c2ccc(Cl)cc2)N1Cc1ccc(Cl)cc1
inactive: Potency [1] | Potency [2] | Potency [3] | Potency [4]

CCOc1cc(/C=N/O)cc(Br)c1OCc1ccc(Cl)cc1
inactive: Potency [1] | Potency [2] | Potency [3] | Potency [4]

CCc1nc2c(OCc3ccc(C(=O)OC)cc3)cccn2c1N(C)C(=O)c1ccc(OC)cc1
inactive: Potency [1] | activation [2] -6.93% [at 17.1 µM, percent relative to cAMP agonist control] | activity change, negative = inhibition [3] 5.67% [at 30.8 µM] | activation [4] 20% [at 30.8 µM]

Cc1ccc(C)c(Cn2nc(-c3ccccc3)ccc2=O)c1
inactive: Potency [1] | activation [2] -4.57% [at 17.1 µM, percent relative to cAMP agonist control] | activity change, negative = inhibition [3] 14.9% [at 30.8 µM] | activation [4] 3.62% [at 30.8 µM]

COc1ccccc1/C=C/C=c1\sc2nc(=O)c(Cc3ccccc3)nn2c1=O
inactive: Potency [1] | Potency [2] | Potency [3] | Potency [4]

O=C(O)c1cc(N/N=C/C=C/c2ccccc2)ccc1Cl
inactive: Potency [1] | Potency [2] | Potency [3] | Potency [4]

COc1ccc(-c2nn(-c3ccccc3)cc2/C=C2/SC(=S)N(CCCC(=O)O)C2=O)c(C)c1
inactive: Potency [1] | Potency [2] | Potency [3] | Potency [4]
active: Potency [5] 75.2 µM | Potency [6] 47.8 µM

CC(C)CCNC(=O)c1cnn2c(C(F)(F)F)cc(-c3ccco3)nc12
inactive: Potency [1] | Potency [2] | Potency [3] | Potency [4]

CCOC(=O)[C@H]1[C@H]2COc3ccc(C)cc3[C@@H]2N2C(=O)c3cc(F)c(F)cc3NC(=O)[C@@]12C
inactive: Potency [1] | Potency [2] | Potency [3] | Potency [4]

Source: PubChem BioAssay (NCATS)
